Inconclusive results are not listed. Calls of active or inactive are those of the source. Unless noted, calls come from the whole dose curve; as a rule, active = well fitted curve in the direction sought with a large enough effect in the repeat runs; inconclusive = weak or mixed curves; inactive = no such curve, though single readings can be large; an effect the other way counts as inactive or inconclusive.
Experiments:
[1] = qHTS assay to identify small molecule antagonists of the estrogen related receptor (ERR) signaling pathway from Tox21 library - cell viability counter screen (AID 1224834); note: nearly all actives have a fitted effect of over 30% in size
Outline: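 In this quantitative HTS format, ERR cells receive compounds in DMSO and are incubated for 17.5 h at 37 C. Live-cell protease activity is then detected with CellTiter-Fluor.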

[2] = qHTS assay to identify small molecule agonists of the constitutive androstane receptor (CAR) signaling pathway - cell viability counter screen (AID 1224836); note: series mostly up to about 92 µM; nearly all actives have a fitted effect of over 45% in size
Outline: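 HepG2 cells stably carrying hCAR and a CYP2B6-2.2kb reporter were plated 4 h, then given compounds at 15 concentrations plus PK11195 (final 0.75 uM). After 23 h at 37 C, viability was read by CellTiter-Fluor fluorescence.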

[3] = qHTS assay to identify small molecule antagonists of the constitutive androstane receptor (CAR) signaling pathway - cell viability counter screen (AID 1224837); note: series mostly up to about 92 µM; nearly all actives have a fitted effect of over 45% in size
Outline: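 In quantitative HTS format, compounds at 15 concentrations were applied to HepG2 cells double-transfected with hCAR and CYP2B6-2.2kb under 50 nM CITCO stimulation; live-cell protease activity was read after 23 hr via CellTiter-Fluor.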

[4] = target: Nuclear receptor subfamily 1 group I member 3 (Homo sapiens) (UniProt Q14994); test: qHTS assay to identify small molecule antagonists of the constitutive androstane receptor (CAR) signaling pathway (AID 1224838); note: nearly all actives have a fitted effect of over 40% in size
Chain of Nuclear receptor subfamily 1 group I member 3 (Homo sapiens) (Q14994 whole entry, looked up): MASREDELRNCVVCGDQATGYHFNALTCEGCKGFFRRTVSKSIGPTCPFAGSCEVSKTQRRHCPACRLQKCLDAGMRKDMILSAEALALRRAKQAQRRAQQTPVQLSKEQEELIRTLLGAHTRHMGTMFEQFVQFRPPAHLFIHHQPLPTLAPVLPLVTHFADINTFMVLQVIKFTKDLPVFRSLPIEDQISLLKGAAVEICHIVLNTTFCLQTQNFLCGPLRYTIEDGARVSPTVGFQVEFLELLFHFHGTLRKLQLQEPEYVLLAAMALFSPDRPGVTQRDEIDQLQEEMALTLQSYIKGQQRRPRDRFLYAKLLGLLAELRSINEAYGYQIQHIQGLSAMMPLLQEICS
Outline: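 CITCO-stimulated (50 nM final) HepG2 cells stably transfected with hCAR and CYP2B6-2.2kb luciferase were exposed to compounds at 15 concentrations for 24 h at 37 C/5% CO2. A luciferase reagent was added and luminescence recorded after 30 min.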

[5] = target: Nuclear receptor subfamily 1 group I member 3 (Homo sapiens) (UniProt Q14994); test: qHTS assay to identify small molecule agonists of the constitutive androstane receptor (CAR) signaling pathway (AID 1224839); note: nearly all actives have a fitted effect of over 15% in size; note: potency is the fitted concentration of half-maximal effect;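 for activation: HepG2 cells stably carrying human CAR and a CYP2B6 luciferase reporter; series mostly up to about 92 µM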
Outline: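 HepG2 cells stably expressing hCAR and a CYP2B6-2.2kb luciferase reporter were treated with compounds at 15 concentrations plus 0.75 uM PK11195 (final) for 24 h at 37 C; luminescence was read after ONE-Glo addition.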

[6] = qHTS assay to identify small molecule antagonists of the estrogen related receptor signaling pathway with the pleiotropic PPARgamma coactivator (PGC) from Tox21 10K library - cell viability counter screen (AID 1224840; active = well fitted cell-killing curve with a large enough effect in the repeat runs, not every such curve was filed as active; note: nearly all actives have a fitted effect of over 40% in size)
Outline: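 Viability counter screen, PGC/ERR cells: 17.5 h compound exposure at 37 C, CellTiter-Fluor fluorescence endpoint.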

[7] = qHTS assay to identify small molecule antagonists of the estrogen related receptor signaling pathway with the pleiotropic PPARgamma coactivator (PGC) from Tox21 10K library (AID 1224841; call rule not given here; note: series mostly up to about 92 µM; actives are mostly falling curves and most rising ones were filed inactive; nearly all actives have a fitted effect of over 50% in size)
Outline: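 In the PGC/ERR line, DMSO solutions of test chemicals are pin-delivered to 2,000 cells/well six hours after dispensing. Following eighteen hours' incubation, One-Glo reagent is added and luminescence recorded.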

[8] = qHTS assay to identify small molecule agonists of the estrogen related receptor signaling pathway with the pleiotropic PPARgamma coactivator (PGC) from Tox21 10K library (AID 1224842); note: nearly all actives have a fitted effect of over 15% in size; note: potency is the fitted concentration of half-maximal effect
Outline: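 PGC/ERR reporter cell line, 2,000 cells per well, incubated 6 h at 37 C before 23 nL compound in DMSO was added. After 18 h at 37 C, One-Glo luminescence read following 30 min at room temperature.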

[9] = target: Thyrotropin receptor (Homo sapiens) (UniProt P16473); test: qHTS assay to identify small molecule agonists of the thyroid stimulating hormone receptor (TSHR) signaling pathway (AID 1224843; calls by dose curve; note: nearly all actives have a fitted effect of over 45% in size)
Chain of Thyrotropin receptor (Homo sapiens) (P16473 whole entry, looked up): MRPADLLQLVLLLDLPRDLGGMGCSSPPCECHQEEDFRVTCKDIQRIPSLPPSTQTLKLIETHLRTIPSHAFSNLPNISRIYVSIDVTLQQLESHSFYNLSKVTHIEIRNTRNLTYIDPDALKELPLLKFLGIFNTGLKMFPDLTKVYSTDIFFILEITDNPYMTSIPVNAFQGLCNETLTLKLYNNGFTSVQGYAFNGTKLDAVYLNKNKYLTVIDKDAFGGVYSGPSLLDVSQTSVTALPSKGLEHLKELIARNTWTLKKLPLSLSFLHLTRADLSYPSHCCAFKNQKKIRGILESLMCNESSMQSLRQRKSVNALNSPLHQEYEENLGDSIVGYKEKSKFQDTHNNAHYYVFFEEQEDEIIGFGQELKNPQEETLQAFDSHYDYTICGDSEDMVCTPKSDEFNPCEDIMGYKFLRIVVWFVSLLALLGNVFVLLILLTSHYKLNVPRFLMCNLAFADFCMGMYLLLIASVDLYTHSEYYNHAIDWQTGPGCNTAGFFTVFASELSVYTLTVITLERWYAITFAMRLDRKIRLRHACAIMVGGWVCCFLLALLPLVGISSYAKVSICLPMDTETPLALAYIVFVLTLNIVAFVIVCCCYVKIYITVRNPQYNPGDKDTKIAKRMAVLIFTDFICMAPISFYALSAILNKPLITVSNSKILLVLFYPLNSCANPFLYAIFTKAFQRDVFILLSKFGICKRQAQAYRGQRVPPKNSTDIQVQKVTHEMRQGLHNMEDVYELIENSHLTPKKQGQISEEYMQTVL
Outline: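 HEK293/TSHR, 800 cells/well; cpd 30 min RT; add cAMP-d2 + anti-cAMP-cryptate, 1 h RT; fluorescence read on plate reader. 15-pt titration, n=3.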

[10] = target: Luciferin 4-monooxygenase (Photinus pyralis) (UniProt P08659); test: qHTS assay to identify small molecule inhibitors of firefly luciferase (AID 1224835); note: nearly all actives have a fitted effect of over 25% in size; note: potency is the fitted concentration of half-maximal effect; for activity change, negative = inhibition: series mostly up to about 120 µM
Chain of Luciferin 4-monooxygenase (Photinus pyralis) (P08659 whole entry, looked up): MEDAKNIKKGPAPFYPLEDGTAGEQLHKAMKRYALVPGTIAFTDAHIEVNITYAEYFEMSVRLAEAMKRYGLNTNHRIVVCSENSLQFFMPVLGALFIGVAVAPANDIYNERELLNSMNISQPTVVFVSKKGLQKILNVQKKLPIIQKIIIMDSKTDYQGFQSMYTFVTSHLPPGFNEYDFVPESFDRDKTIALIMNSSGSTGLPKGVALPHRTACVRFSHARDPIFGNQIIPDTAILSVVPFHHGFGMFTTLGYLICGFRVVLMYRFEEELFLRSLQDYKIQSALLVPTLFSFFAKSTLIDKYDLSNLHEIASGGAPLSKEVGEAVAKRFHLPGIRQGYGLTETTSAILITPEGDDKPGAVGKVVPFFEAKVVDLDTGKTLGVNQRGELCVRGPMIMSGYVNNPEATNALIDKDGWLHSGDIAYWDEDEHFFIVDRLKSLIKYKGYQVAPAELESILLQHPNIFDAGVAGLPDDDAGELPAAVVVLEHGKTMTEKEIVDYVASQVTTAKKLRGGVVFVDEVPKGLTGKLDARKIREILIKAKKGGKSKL
Outline: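 Biochemical qHTS: compounds run as interplate titrations against purified firefly enzyme, with D-luciferin and ATP each at its KM concentration. Light output recorded by CCD imaging.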
% is set by controls: 0 for no effect and ±100 for the full control effect.

Cc1cccc(C)c1NC(=O)CN1CCCCCC1
inactive: Potency [1] | Potency [2] | Potency [3] | Potency [4] | Potency [5] | Potency [6] | Potency [7] | Potency [8] | Potency [9]

CCCNC(C)C(=O)Nc1c(C)csc1C(=O)OC (centres undefined)
inactive: Potency [1] | Potency [2] | Potency [3] | Potency [5] | Potency [6] | Potency [7] | Potency [8] | Potency [9]

CCN(CC)CCOc1ccc(Cc2ccccc2)cc1
inactive: Potency [1] | Potency [2] | Potency [3] | Potency [4] | Potency [6] | Potency [9]

CC(C)(C)c1ccc(OC(=O)c2ccccc2O)cc1
inactive: Potency [1] | Potency [4] | Potency [7] | Potency [9]
active: Potency [10] 1.78 µM | Potency [8] 10.9 µM

C[C@@H](N)C(=O)O
inactive: Potency [1] | Potency [2] | Potency [3] | Potency [4] | Potency [6] | Potency [9]

COC(=O)c1ccc(OC)cc1
inactive: Potency [1] | Potency [2] | Potency [3] | Potency [4] | Potency [6] | Potency [7] | Potency [8] | Potency [9]

O=C(O)C(=O)Cc1c[nH]c2ccccc12
inactive: Potency [1] | Potency [2] | Potency [3] | Potency [4] | Potency [6] | Potency [9]
active: Potency [5] 30.6 µM

O=Cc1ccc(F)c(Br)c1
inactive: Potency [1] | Potency [2] | Potency [3] | Potency [4] | Potency [6]

O=C(O)c1cccc(Cl)c1Cl
inactive: Potency [1] | Potency [2] | Potency [3] | Potency [4] | Potency [5] | Potency [6]

CC(C)NCC(O)COc1ccc(CCOCC2CC2)cc1 (centres undefined)
inactive: Potency [1] | Potency [2] | Potency [3] | Potency [4] | Potency [5]

CC(C)(C)c1cccc(O)c1
inactive: Potency [1] | Potency [2] | Potency [3] | Potency [7] | Potency [8] | Potency [9]

OCc1ccccc1O
inactive: Potency [1] | Potency [2] | Potency [3] | Potency [4] | Potency [5] | Potency [6] | Potency [9]

C1CCOC1
inactive: Potency [1] | Potency [2] | Potency [3] | Potency [4] | Potency [6] | Potency [7] | Potency [8] | Potency [9]

ICCc1ccccc1
inactive: Potency [1] | Potency [2] | Potency [3] | Potency [6] | Potency [7] | Potency [8]

C=CCCC=C
inactive: Potency [1] | Potency [2] | Potency [3] | Potency [6] | Potency [7] | Potency [9]

CC(C)C[C@H](NC(=O)OCC1c2ccccc2-c2ccccc21)C(=O)O
inactive: Potency [1] | Potency [6] | Potency [7] | Potency [9]
active: Potency [10] 3.56 µM | Potency [8] 15.4 µM

NC/C=C/C(=O)O
inactive: Potency [1] | Potency [2] | Potency [3] | Potency [4] | Potency [7] | Potency [8] | Potency [9]

Nc1cccc(S(=O)(=O)O)c1
inactive: Potency [1] | Potency [2] | Potency [3] | Potency [4] | Potency [5] | Potency [6]

C=O
inactive: Potency [1] | Potency [2] | Potency [3] | Potency [4] | Potency [5] | Potency [6] | Potency [7] | Potency [8] | Potency [9]

O=C1C=CC(=O)O1
inactive: Potency [1] | Potency [2] | Potency [3] | Potency [7] | Potency [8] | Potency [9]

CC(C)NC[C@@H](O)COc1cccc2ccccc12
inactive: Potency [1] | Potency [2] | Potency [3] | Potency [4] | Potency [5] | Potency [6]

C1CSCCS1
inactive: Potency [1] | Potency [2] | Potency [3] | Potency [5] | Potency [7] | Potency [8] | Potency [9]

Cc1ncc(CO)c(CN)c1O
inactive: Potency [1] | Potency [10] | Potency [4] | Potency [5] | Potency [7] | Potency [8] | Potency [9]

CCC(=O)Nc1ccc(O)cc1
inactive: Potency [1] | Potency [10] | Potency [3] | Potency [6] | Potency [9]

NC1=NCC2c3ccccc3Cc3ccccc3N12 (centres undefined)
inactive: Potency [1] | Potency [2] | Potency [4] | Potency [5] | Potency [6]

CCN1CC(CCN2CCOCC2)C(c2ccccc2)(c2ccccc2)C1=O (centres undefined)
inactive: Potency [1] | Potency [2] | Potency [3] | Potency [4] | Potency [5] | Potency [6] | Potency [7] | Potency [8] | Potency [9]

C[C@]12CCC(=O)C=C1CC[C@@H]1[C@@H]2CC[C@@]2(C)[C@H]1CC[C@]2(O)C(=O)CO
inactive: Potency [1] | Potency [2] | Potency [3] | Potency [6] | Potency [7] | Potency [8] | Potency [9]

CCOC(=O)C(Br)c1ccccc1 (centres undefined)
inactive: Potency [1] | Potency [2] | Potency [3] | Potency [4] | Potency [5] | Potency [6] | Potency [9]

CN(C)CCOc1ccccc1Cc1ccccc1
inactive: Potency [1] | Potency [2] | Potency [3] | Potency [4] | Potency [8]

C[C@]12C(=O)OC(=O)[C@H]1[C@H]1C=C[C@@H]2C1
inactive: Potency [1] | Potency [2] | Potency [3] | Potency [4] | Potency [5] | Potency [7] | Potency [8] | Potency [9]

Cc1c(-c2ccccc2)oc2c(C(=O)OCCN3CCCCC3)cccc2c1=O
inactive: Potency [1] | Potency [2] | Potency [3] | Potency [4] | Potency [6] | Potency [9]

CCCCNc1cc(C(=O)O)cc(S(N)(=O)=O)c1Oc1ccccc1
inactive: Potency [1] | Potency [10] | Potency [3] | Potency [6] | Potency [9]

NCCCN1CCN(CCCN)CC1
inactive: Potency [1] | Potency [10] | Potency [4] | Potency [5] | Potency [6]

C=C(C)C(=O)OCCOP(=O)(O)O
inactive: Potency [1] | Potency [2] | Potency [3] | Potency [4] | Potency [5] | Potency [6] | Potency [9]

CC1=NN(c2cc(Cl)c(S(=O)(=O)O)cc2Cl)C(=O)C1N=Nc1ccc(S(=O)(=O)O)cc1 (centres undefined)
inactive: Potency [10]

CO[Si](C)(C)OC
inactive: Potency [1] | Potency [2] | Potency [4] | Potency [5] | Potency [6] | Potency [7] | Potency [8] | Potency [9]

CN(C)C(=O)NC1(c2ccccc2)CCN(CCC[C@]2(c3ccc(Cl)c(Cl)c3)CCCN(C(=O)c3ccccc3)C2)CC1
inactive: activity change, negative = inhibition [10] -2.4% [at 23.6 µM] | viability change, negative = cytotoxic [2] -28.7% [at 19 µM] | activity, negative = inhibition [4] -20.2% [at 19 µM] | activation [5] -6.21% [at 19 µM] | activation [9] -9.82% [at 19 µM]

Cc1nnc(SCC2=C(C(=O)O)N3C(=O)[C@@H](NC(=O)Cn4cnnn4)[C@H]3SC2)s1
inactive: Potency [10] | Potency [2] | Potency [3] | Potency [6] | Potency [9]

CCCS(=O)c1ccc2nc(NC(=O)OC)[nH]c2c1 (centres undefined)
inactive: Potency [10] | Potency [2] | Potency [3] | Potency [4] | Potency [5] | Potency [6] | Potency [9]

NNS(=O)(=O)c1ccc(Oc2ccc(S(=O)(=O)NN)cc2)cc1
inactive: Potency [10] | Potency [2] | Potency [3] | Potency [6] | Potency [7] | Potency [8]

ClC(Cl)Cl
inactive: Potency [1] | Potency [2] | Potency [5] | Potency [6]

CC(C)c1ccccc1
inactive: Potency [10] | Potency [2] | Potency [4] | Potency [5] | Potency [6] | Potency [9]

Cc1cc2nc(N)sc2cc1C
inactive: Potency [2] | Potency [3] | Potency [4] | Potency [6]
active: Potency [10] 5.69 µM | Potency [5] 2.19 µM

COc1ccc2nc(NC(=O)Nc3ccccc3)sc2c1
inactive: Potency [2] | Potency [3] | Potency [4] | Potency [9]
active: Potency [10] 0.389 µM | Potency [5] 10.6 µM

CCCCCCC
inactive: Potency [10] | Potency [2] | Potency [4] | Potency [5] | Potency [6] | Potency [9]

CCCCCCCCc1ccc(S(=O)(=O)O)cc1
inactive: Potency [1] | Potency [2] | Potency [4] | Potency [6] | Potency [9]

NCCC(O)(P(=O)(O)O)P(=O)(O)O
inactive: Potency [1] | Potency [4] | Potency [5] | Potency [7] | Potency [8] | Potency [9]

O=Cc1ccc(O)c(O)c1O
inactive: Potency [10] | Potency [2] | Potency [3] | Potency [4] | Potency [5] | Potency [6]

O=C(C(Cl)Cl)N1CCOC12CCCCC2
inactive: Potency [1] | Potency [4] | Potency [6] | Potency [7] | Potency [8] | Potency [9]

CCN(CCCc1ccccc1)CCCc1ccccc1
inactive: Potency [1] | Potency [3] | Potency [8] | Potency [9]

COc1cc(C)ccc1C(C)C
inactive: Potency [10] | Potency [2] | Potency [3] | Potency [6] | Potency [7] | Potency [8] | Potency [9]

Cc1cc(NS(=O)(=O)c2ccc(N)cc2)nc(C)n1
inactive: Potency [1] | Potency [4] | Potency [6] | Potency [9]
active: Potency [5] 11.9 µM

OCCN(CCO)CCN(CCO)CCO
inactive: Potency [10] | Potency [2] | Potency [3] | Potency [4] | Potency [5] | Potency [6] | Potency [7] | Potency [8]
